Source: ChEMBL document CHEMBL1157539, “Thousands of chemical starting points for antimalarial lead identification” (Nature, 2010)

Test system: Plasmodium falciparum
Assay: GSK_TCMDC: Inhibition of Plasmodium falciparum 3D7 in whole red blood cells, using parasite LDH activity as an index of growth. Test compounds present at 2uM
Type: functional

Inhibition, 97%:
Cc1nc(N)nc(N)c1CCCOc1ccccc1Br
Cc1ccc(C)c(NC(=O)NCCNc2ccnc(Nc3ccc(F)cc3)n2)c1

Inhibition, 98%:
COc1cccc(-c2cc(C(F)(F)F)n3ncc(C(=O)Nc4cc(C)ccc4O)c3n2)c1
CC1CCN(C(=O)CSc2nc(-c3ccc(C(C)C)cc3)no2)CC1
COc1ccc(CCn2c(=N)c(C(=O)NCc3cccnc3)cc3c(=O)n4ccccc4nc32)cc1
CCc1cn2c3c(cc(C(=O)N[C@@H](Cc4ccccc4)[C@H](O)CNC(C)C)cc13)N(C)S(=O)(=O)C2.O=CO

Inhibition, 99%:
O=C(NC1CCCc2ccccc21)[C@@H]1CCCN1C(=O)c1ccc(O)c(-c2ccc(Cl)c(Cl)c2)c1 (stereo partly specified)
O=C(Cc1ccccc1)NC(Nc1ccc([N+](=O)[O-])cc1)C(Cl)(Cl)Cl (stereo unspecified)
N#Cc1ccc(N2CCN(Cc3ccc(-c4ccc(-c5nc6ccccc6[nH]5)s4)cc3)CC2)nc1.O=C(O)C(F)(F)F

Inhibition, 100%:
Cc1cccc2nc(-c3cccc(-c4cccc(NC(=O)CNc5ccc(C(N)=O)cc5)c4)c3)[nH]c12
CCCCn1c(=N)c(C(=O)NCc2cccnc2)cc2c(=O)n3cccc(C)c3nc21
CCN(CCCN1CCCCC1)c1cc(C)nc(Nc2ccc(C)c(Br)c2)n1.O=C(O)C(F)(F)F
O=C(NCc1cccc2ccccc12)c1ccc(CNC2CCN(Cc3ccccc3)CC2)cc1.O=C(O)C(F)(F)F
Cc1cccc2nc(-c3cccc(-c4ccc(CNCCc5ccncc5)cc4)c3)[nH]c12.O=C(O)C(F)(F)F
COc1ccc(CNCc2ccc(-c3ccc(-c4nc5cc(C(F)(F)F)ccc5[nH]4)cc3)cc2)cc1.O=C(O)C(F)(F)F
COc1ccc(N2CCN(CCCCNC(=O)c3ccc(NC(=O)c4ccc(Cl)c(Cl)c4)cc3)CC2)c(OC)c1
Fc1cccc(C=NN=c2cc[nH]c3ccccc23)c1
O=C(Nc1ccccc1)Nc1cccc(-c2cc(CNCCc3ccccc3)sc2-c2ccncc2)c1

Inhibition, 80%:
Cn1c(N)cc(-c2ccc(Br)cc2)c2c(=O)nc(N)nc1-2

Inhibition, 96%:
Cc1sc2nc(CN3CCCC3)nc(-n3c(NCCO)nc4ccccc43)c2c1C
CC(NC(=O)c1ccc(O)c(-c2ccc(Cl)c(Cl)c2)c1)C(=O)NC1CCCCC1 (stereo unspecified)
CS(=O)(=O)Cc1ccc(Nc2nccc(-c3c(-c4cccc(C(=O)Nc5c(F)cccc5F)c4)nn4ccccc34)n2)cc1
CON=Cc1sc(CNCCCN=c2cc(O)c3ccccc3[nH]2)c(C)c1Br.Cl

Inhibition, 95%:
Cc1csc(NC(=O)c2cn(-c3ccccc3)nc2-c2cccs2)n1
CC(C)OC(=O)c1ccc(NC(=O)N[C@@H](Cc2ccc(O)cc2)C(=O)NC2CCC(CCN3C4CCC3c3ccccc34)CC2)cc1.O=C(O)C(F)(F)F (stereo partly specified)
N#Cc1ccc2c(c1)CN(C1CCC(NC(=O)/C=C/c3cc(C(F)(F)F)cc(C(F)(F)F)c3)CC1)CCC2 (stereo unspecified)

Inhibition, 93%:
COc1ccc2nccc([C@@H](O)CN3CCC(NC(=O)c4cccc(-c5cc(C)no5)c4)CC3)c2c1
CS(=O)(=O)c1ccc(CCNCc2ccc(-c3ccc(CN(C(=O)c4ccc(Cl)nc4)C4CCN(Cc5ccccc5)CC4)cc3)nc2)cc1.O=C(O)C(F)(F)F

Inhibition, 94%:
Br.Cc1cccc2c(CON3C(N)=NC(N)=NC3(C)C)cccc12
Cn1nc(-c2ccc(NC(=O)Nc3cc(C(F)(F)F)cc(C(F)(F)F)c3)c(F)c2)c2cnc(NCCN3CCOCC3)nc21.O=C(O)C(F)(F)F
CCN(CC)CCCNc1ncc2c(-c3ccc(NC(=O)Nc4cc(C(F)(F)F)ccc4F)c(F)c3)nn(C)c2n1.O=C(O)C(F)(F)F

Inhibition, 91%:
O=C(c1ccc(-c2cccc(-c3nc4cc(F)ccc4[nH]3)c2)cc1)N1CCCCC1CN1CCC(O)C1 (stereo unspecified)
O=C(c1ccc(-c2cnc3[nH]cc(-c4ccc(C(=O)N5CCOCC5)cc4)c3c2)cc1)N1CCOCC1

Inhibition, 87%:
c1ccc(Oc2ccc(Nc3ccnc4ccc(-c5ccco5)cc34)cc2)cc1
CC(C)C(=O)n1ncc2c3c(N)nc(N)nc3ccc21

Inhibition, 89%:
COc1ccc2nc(C)cc(Nc3ccc(Cl)cc3)c2c1
